About 83,000 compounds went through this panel and 20% of them were active in at least one assay; those are over-represented in the sample as a whole.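 Single-concentration screen, 48 h exposure, 96-well plates. Endpoint: percent growth. Below 10 = active.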 Activity calls are given as the source filed them.
Test system: HOP-62 NSCLC
Test: NCI-60 one-dose screen, 48 h (100 = growth as untreated, 0 = no growth, -100 = all killed)
Details: 10 µM unless noted
Protocol: Growth inhibition of the HOP-62 human Non-Small Cell Lung tumor cell line is measured as a screen for anti-cancer activity. Cells are grown in 96 well plates and exposed to the test compound for 48 hours. Compounds are tested at a single concentration, which is 10^-5 M for most compounds. The reported endpoint is percent growth (GI% or GIPRCNT), where numbers from 0 - 100% represent growth inhibition, and numbers from -100% - 0 represent cell death. For example, a value of 40 represents 60% growth inhibition. A value of 0 means no net growth occurred over the course of the experiment. A value of -40 indicates 40% of cells at the beginning of the experiment died by the end of the experiment. A value of -100 means all cells are dead at the end of the experiment.
NCI-60 Human Tumor Cell Lines Screen was performed using the standard one-dose NCI protocol, which is described in more detail at https://dtp.cancer.gov/discovery_development/nci-60/default.htm.
Compounds with GIPRCNT values below 10 were considered active. Activity score was based on GIPRCNT using the following formula: […]
Score is 0 for GIPRCNT values of 100 or above, 50 for GIPRCNT values of 0, and 100 for GIPRCNT values of -100.

Q: `Nc1nc(-c2ccnc(Cl)c2)nn1-c1nc2ccccc2s1` was tested. Which growth did it give?
A: 99.5% (inactive)

Q: How did the growth turn out when `COc1cc(-c2ccc3cc(OC)c(OC)c(OC)c3c2)cc(OC)c1OC` was run?
A: 61.3% (inactive)

Q: With `COc1cccc(OC(=O)c2ccccc2)c1OC(=O)c1ccccc1` as the compound, how does the growth read?
A: 61.7% (inactive)

Q: `Cc1nc2cc(Nc3nc(Nc4ccc(F)cc4)nc(N4CCCC4)n3)ccc2n1Cc1ccccc1` was tested. Which growth did it give?
A: -22.5% (active)

Q: How did the growth turn out when `CN1CCn2c(c(Sc3ccc(C(=O)NO)cc3)c3ccccc32)C1=O` was run?
A: 21.3% (inactive)

Q: For `O=S(=O)(Nc1ccc(Cl)c(Cl)c1)c1ccc(-c2cnc(C3CC3)o2)cc1`, which growth is on record?
A: 24% (inactive)

Q: Which growth does the source give for `Cc1c(NCC(=O)Nc2nc3ccccc3[nH]2)c(=O)n(-c2ccccc2)n1C` here?
A: 107% (inactive)

Q: How did the growth turn out when `OC[C@@H](O)[C@@H](O)CO` was run?
A: 126% (inactive)

Q: `O=c1c2cc(F)ccc2oc2c(NCCNCCO)nc3ccccc3c12` was tested. Which growth did it give?
A: 35.5% (inactive)

Q: With `O=c1[nH]c(-c2ccccn2)nc2sc3c(c12)CCCCCC3` as the compound, how does the growth read?
A: 43% (inactive)

Q: For `O=c1oc2ccccc2cc1-c1csc(N=Nc2c(O)[nH]c3ccc(Br)cc23)n1`, which growth is on record?
A: 104% (inactive)

Q: `COc1ccc(/C=C2\CN(Cc3cn(CCCNc4ccnc5cc(Cl)ccc45)nn3)C/C(=C\c3ccc(OC)cc3)C2=O)cc1` was tested. Which growth did it give?
A: 63.6% (inactive)

Q: How did the growth turn out when `Cc1ccc(S(=O)(=O)c2ccc3[nH]c(=O)[nH]c(=O)c3c2)cc1` was run?
A: 106% (inactive)

Q: Which growth does the source give for `COc1cc(/C=C/C(=O)CC(=O)/C=C/c2cc(Br)c(OC)c(OC)c2)cc(Br)c1OC` here?
A: 93.1% (inactive)

Q: `O=C(N/N=C/c1ccc2c(c1)OCO2)c1cnn2c1NC(c1ccccc1)C2` (stereo not given) was tested. Which growth did it give?
A: 60.5% (inactive)

Q: For `COc1cccc(C2C3=C(COC3=O)N(CCO)c3cc4c(cc32)CCC4)c1` (stereo not given), which growth is on record?
A: 19.2% (inactive)

Q: How did the growth turn out when `Cn1c2ccc(Cl)cc2c2nn(C(=O)c3ccccc3)c(=O)nc21` was run?
A: 101% (inactive)

Q: With `Oc1ccc2ccccc2c1C1NN=C(c2ccccc2)S1` (stereo not given) as the compound, how does the growth read?
A: 28.8% (inactive)

Q: Which growth does the source give for `COc1ccc(OC2=C(C#N)C(=N)N3c4ccccc4Sc4ccccc4C3N2)cc1` (stereo not given) here?
A: 79.9% (inactive)

Q: For `N#Cc1ccc(C(F)(F)F)nc1N1CCC(C(=O)Nc2ccc(Cl)cc2)CC1`, which growth is on record?
A: 69% (inactive)

Q: `O=C1C2CC3C(CC2C(=O)[N]1[Sn]([c]1ccccc1)([c]1ccccc1)[c]1ccccc1)C1(Cl)C(Cl)=C(Cl)C3(Cl)C1(Cl)Cl` (stereo not given) was tested. Which growth did it give?
A: -92.1% (active)

Q: With `CCOC(=O)c1c(Cl)c2c(n1Cc1cc(OC)cc(OC)c1)-c1oncc1CCC2` as the compound, how does the growth read?
A: 39.7% (inactive)

Q: With `CC(C)(C)[Si](C)(C)OC1[C@@H](COC(=O)NC(=O)CCl)O[C@@H](n2cnc3c(N)ncnc32)[C@H]1O[Si](C)(C)C(C)(C)C` (stereo not given in full) as the compound, how does the growth read?
A: 81.9% (inactive)

Q: For `CCN(C(=O)c1ccc2c3c(cccc13)C=C2)c1ccccc1`, which growth is on record?
A: 99.8% (inactive)

Q: For `COc1ccc(NS(=O)(=O)c2ccc(-c3cnc(C4CC4)o3)cc2)cc1`, which growth is on record?
A: 54.8% (inactive)

Q: How did the growth turn out when `C=C1CC[C@@H]2[C@@](C)(CCC[C@]2(C)C(=O)O)[C@@H]1CC[C@H](CO)CCO` was run?
A: 100% (inactive)

Q: How did the growth turn out when `O/N=C/c1cccs1` was run?
A: 94.3% (inactive)

Q: `C[C@@H](Oc1cc(-c2cnn(C3CC4(CCCNC4)C3)c2)cnc1N)c1c(Cl)ccc(F)c1Cl` (stereo not given in full) was tested. Which growth did it give?
A: 54% (inactive)

Q: For `COc1ccc(-c2nc3sc(C)nn3c2-c2nc3cc(C)c(C)cc3[nH]2)cc1`, which growth is on record?
A: 91.8% (inactive)

Q: How did the growth turn out when `COc1ccc2c(c1)c(=O)oc1c(C)c(OCC(C)=O)ccc12` was run?
A: 118% (inactive)

Q: Which growth does the source give for `COC(=O)C1C2CC3c4[nH]c5cc(OC)ccc5c4CCN3CC2CC(OC2CCCCO2)C1OC` (stereo not given) here?
A: 108% (inactive)

Q: With `CN(C)C(=S)SCN1C(=O)c2ccc([N+](=O)[O-])cc2S1(=O)=O` as the compound, how does the growth read?
A: 105% (inactive)

Q: For `COC1(OC)C2(Cl)C=C(c3ccccc3)C1(Cl)C(Cl)=C2Cl` (stereo not given), which growth is on record?
A: 93.9% (inactive)

Q: `COC(=O)c1c2c(c(C)[n+]([O-])c1C)C(=O)C=C(NCc1cccc(OC)c1)C2=O` was tested. Which growth did it give?
A: -15.1% (active)

Q: How did the growth turn out when `CSc1ccc(OC(C)=O)cc1C` was run?
A: 79.4% (inactive)

Q: How did the growth turn out when `O=c1[nH]c(=S)[nH]c(=O)n1Cc1cccc2ccccc12` was run?
A: 106% (inactive)

Q: How did the growth turn out when `CN1CCC(OC2c3ccccc3CCc3ccccc32)CC1` was run?
A: 93.8% (inactive)

Q: How did the growth turn out when `CC(=O)OC[C@H](O)[C@@]1(O)CC[C@H]2[C@@H]3CCC4=CC(=O)CC[C@]4(C)[C@H]3[C@@H](O)C[C@@]21C` was run?
A: 115% (inactive)

Q: With `Cc1ccc2nc(NC(=O)CSC(=S)N3CCN(C)CC3)sc2c1` as the compound, how does the growth read?
A: 106% (inactive)

Q: For `CC(=O)Nc1ccc(Sc2ccc([N+](=O)[O-])o2)cc1`, which growth is on record?
A: 68.4% (inactive)
